# The panel holds about 83,000 compounds, 20% with a hit somewhere; the sample as a whole holds those more often.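 Note: values are percent growth. 100 is the growth of untreated cells, values between 100 and 0 indicate rising inhibition; between -100 and 0 indicates cell death.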 Values without a mark were called inactive. The source made the active and inactive calls. The calls were made as follows: active = growth percent below 10; inactive = the rest.
# System: HOP-92 NSCLC
# Test: NCI-60 one-dose screen, 48 h (100 = growth as untreated, 0 = no growth, -100 = all killed)
# Conditions: 10 µM unless noted
row,SMILES,growth
1,C#CCOC(=O)C(N)CSSCC(N)C(=O)O (stereo not drawn),97.5%
2,Nc1nc(=O)n([C@H]2CC=C(CO)O2)cc1F,101%
3,O=C(Nc1cccc(Cl)c1)Oc1c(Cl)c(Cl)c(Cl)c(Cl)c1Cl,58.7%
4,COc1ccccc1/C=C/C1=C(C)CCC(c2ccccc2OC)C1C (stereo not drawn),-35% (active)
5,Cc1nc2ccccc2c(/C=C/c2ccc(Br)cc2)c1C(=O)/C=C/c1ccccc1,53.1%
6,Cc1c2ccncc2c(C)c2c1c1ccccc1n2CCCCCC(=O)O,80.6%
7,Cn1cc(-c2csc(-c3cn(C)c4ccc(F)cc34)n2)c2cnccc21,70.8%
8,O=C(Nc1ccccc1CNc1nc(Nc2ccc(OCCN3CCCC3)cc2)ncc1Cl)NC1CCCCC1,65.5%
9,NC(=O)[C@@H]1Cc2ccccc2CN1C(=O)c1ccc2c(c1)Cc1ccccc1-2,92.9%
10,C/C(=C(\c1ccc(OCCCN(C)C)cc1)c1ccc(OC(=O)Cc2ccccc2)cc1)c1ccc(Cl)cc1,51.8%
11,COc1cc(C)cc(-c2c(-c3cc(N4CC(O)C4)nc(-c4cccnc4)n3)cnn2C)c1,74.7%
12,Cn1cc(-c2ccc3occ(-c4cccc(-c5ccncc5)c4)c3n2)cn1,50.6%
13,O=C1CCc2c(sc3[nH]c(=S)n(-c4cc(C(F)(F)F)cc(C(F)(F)F)c4)c(=O)c23)C1,-61.8% (active)
14,COC1CC(O)C2=C(CC3C(/C(C)=C\CC=C(C)C)CCC3(C)O2)C1=O (stereo not drawn),97.5%
15,O=C(CSc1nnc(-c2ccc(Cl)c(Cl)c2)n1-c1ccccc1)Nc1ccc(C(=O)/C=C/c2ccc(Cl)cc2)cc1,80.7%
16,Cc1ccc(C(F)(F)F)cc1N1CCN(C(=O)[C@H]2C[C@H]2c2ccc(C(F)(F)F)nc2)CC1,60.5%
17,COc1ccc(S(=O)(=O)NC2c3ccccc3CC2O)cc1OC (stereo not drawn),109%

row,SMILES,growth
1,CCCCCC(C)(O)C(C(=O)O)c1ccccc1 (stereo not drawn),94.1%
2,C=C(C)[C@@H]1CC[C@]2(C(=O)NC(C)=O)CC[C@]3(C)[C@H](CC[C@@H]4[C@@]5(C)CCCNC(C)(C)[C@@H]5CC[C@]43C)[C@@H]12,56.4%
3,Nc1nc(N)c2c(n1)NC(c1cccc(Nc3ccnc4cc(C(F)(F)F)ccc34)c1)CC(c1ccc(Cl)cc1)=N2 (stereo not drawn),34.5%
4,Cc1cc(=O)oc2cc(Oc3nc(-c4ccccc4)cn4c(-c5ccccc5)cnc34)ccc12,22.4%
5,COc1ccc(Cn2cc3c(c2)-c2oncc2CC3)cc1,70.1%
6,CN1CCN(Cn2nc(-c3cc(Cl)cc(Cl)c3Cl)oc2=S)CC1,119%
7,CC(C)(C)CC(C)(C)Nc1c(-c2c(O)c3ccccc3oc2=O)nc2sccn12,107%
8,O=C(O)CCCN1C(=O)CSC1=S,103%
9,CC1(C)CC(=O)C2=C(C1)OC(C(=O)c1ccccc1)C2c1cccc(Oc2ccccc2)c1 (stereo not drawn),13.4%
10,COc1cc(-c2ccc(-c3ccc(C(=N)N)s3)s2)cc(OC)c1OC,33.6%
11,C(CCCSC1=NCCN1)CCSC1=NCCN1,41.4%
12,COc1ccc(NC(=O)c2sc3nc(C)c(C(=O)c4ccccc4)cc3c2N)cc1,111%
13,CNc1nc2ncc(-c3c(C)noc3C)cc2n1Cc1ccccc1,7.09% (active)
14,COC(=O)[C@H](C)NC(=O)c1ccc(NC(=O)c2[nH]c(C)c(Cl)c2Cl)c(OCCN)c1,101%
15,Cc1[nH]c(C(=O)Nc2ccc(C(N)=O)cc2OC(C)C)c(Cl)c1Cl,73.3%
16,COc1cc(/C=N/NC(=O)c2ccc3nc(-c4ccc(Cl)cc4)[nH]c3c2)cc(OC)c1OC,71.7%

# System: NCI-H522 lung
# Test: as above
# Conditions: 10 µM unless noted
row,SMILES,growth
1,C#CCOC(=O)C(N)CSSCC(N)C(=O)O (stereo not drawn),86.1%
2,Nc1nc(=O)n([C@H]2CC=C(CO)O2)cc1F,80.7%
3,O=C(Nc1cccc(Cl)c1)Oc1c(Cl)c(Cl)c(Cl)c(Cl)c1Cl,83.9%
4,COc1ccccc1/C=C/C1=C(C)CCC(c2ccccc2OC)C1C (stereo not drawn),-45% (active)
5,Cc1nc2ccccc2c(/C=C/c2ccc(Br)cc2)c1C(=O)/C=C/c1ccccc1,-34.9% (active)
6,Cc1c2ccncc2c(C)c2c1c1ccccc1n2CCCCCC(=O)O,101%
7,Cn1cc(-c2csc(-c3cn(C)c4ccc(F)cc34)n2)c2cnccc21,-76% (active)
8,O=C(Nc1ccccc1CNc1nc(Nc2ccc(OCCN3CCCC3)cc2)ncc1Cl)NC1CCCCC1,113%
9,NC(=O)[C@@H]1Cc2ccccc2CN1C(=O)c1ccc2c(c1)Cc1ccccc1-2,66.9%
10,O=C(Nc1ccccc1C(F)(F)F)C1=NCCCCN1,86.8%
11,C/C(=C(\c1ccc(OCCCN(C)C)cc1)c1ccc(OC(=O)Cc2ccccc2)cc1)c1ccc(Cl)cc1,67.2%
12,COc1cc(C)cc(-c2c(-c3cc(N4CC(O)C4)nc(-c4cccnc4)n3)cnn2C)c1,86.5%
13,Cn1cc(-c2ccc3occ(-c4cccc(-c5ccncc5)c4)c3n2)cn1,-18.5% (active)
14,O=C1CCc2c(sc3[nH]c(=S)n(-c4cc(C(F)(F)F)cc(C(F)(F)F)c4)c(=O)c23)C1,-46.6% (active)
15,COC1CC(O)C2=C(CC3C(/C(C)=C\CC=C(C)C)CCC3(C)O2)C1=O (stereo not drawn),90.1%
16,COc1ccc(S(=O)(=O)N(C)c2oc(-c3ccc(Cl)cc3)nc2C#N)cc1,83%
17,O=C(CSc1nnc(-c2ccc(Cl)c(Cl)c2)n1-c1ccccc1)Nc1ccc(C(=O)/C=C/c2ccc(Cl)cc2)cc1,64.7%
18,Cc1ccc(C(F)(F)F)cc1N1CCN(C(=O)[C@H]2C[C@H]2c2ccc(C(F)(F)F)nc2)CC1,72%
19,COc1ccc(S(=O)(=O)NC2c3ccccc3CC2O)cc1OC (stereo not drawn),99%
20,CN1CCN(Cc2ccc(NC(=O)c3cncc(C#Cc4c(N)ncc5cc(F)ccc45)c3)cc2C(F)(F)F)CC1,34.4%

row,SMILES,growth
1,COc1ccccc1NC(=O)n1c(=O)cc(C)c2ccc(O)cc21,96.2%
2,CCCCCC(C)(O)C(C(=O)O)c1ccccc1 (stereo not drawn),95%
3,C=C(C)[C@@H]1CC[C@]2(C(=O)NC(C)=O)CC[C@]3(C)[C@H](CC[C@@H]4[C@@]5(C)CCCNC(C)(C)[C@@H]5CC[C@]43C)[C@@H]12,-46.7% (active)
4,Nc1nc(N)c2c(n1)NC(c1cccc(Nc3ccnc4cc(C(F)(F)F)ccc34)c1)CC(c1ccc(Cl)cc1)=N2 (stereo not drawn),32.6%
5,COc1cccc(-c2cc(-c3ccc(Nc4nc(Nc5ccc(Cl)cc5)nc(Nc5ccc(Cl)cc5)n4)cc3)nc(N)c2C#N)c1,87.4%
6,Cc1cc(=O)oc2cc(Oc3nc(-c4ccccc4)cn4c(-c5ccccc5)cnc34)ccc12,47.1%
7,COc1cc(OC)cc(C(=O)Nc2cnc(Nc3ccc(N4CCOCC4)nc3)nc2Oc2ccc(C(F)(F)F)cc2)c1,77.1%
8,COc1ccc(Cn2cc3c(c2)-c2oncc2CC3)cc1,71%
9,CN1CCN(Cn2nc(-c3cc(Cl)cc(Cl)c3Cl)oc2=S)CC1,91.1%
10,CC(C)(C)CC(C)(C)Nc1c(-c2c(O)c3ccccc3oc2=O)nc2sccn12,83%
11,O=C(O)CCCN1C(=O)CSC1=S,93.3%
12,CC1(C)CC(=O)C2=C(C1)OC(C(=O)c1ccccc1)C2c1cccc(Oc2ccccc2)c1 (stereo not drawn),38.2%
13,O=C(OCc1ccc2c(Br)cc(Br)c(O)c2n1)N1CCN(C(=O)c2cc3ccccc3[nH]2)CC1,37.5%
14,COc1cc(-c2ccc(-c3ccc(C(=N)N)s3)s2)cc(OC)c1OC,61.5%
15,C(CCCSC1=NCCN1)CCSC1=NCCN1,103%
16,COc1ccc(NC(=O)c2sc3nc(C)c(C(=O)c4ccccc4)cc3c2N)cc1,80.8%
17,CNc1nc2ncc(-c3c(C)noc3C)cc2n1Cc1ccccc1,57.1%
18,COC(=O)[C@H](C)NC(=O)c1ccc(NC(=O)c2[nH]c(C)c(Cl)c2Cl)c(OCCN)c1,107%
19,Cc1[nH]c(C(=O)Nc2ccc(C(N)=O)cc2OC(C)C)c(Cl)c1Cl,91.7%
20,COc1cc(/C=N/NC(=O)c2ccc3nc(-c4ccc(Cl)cc4)[nH]c3c2)cc(OC)c1OC,78.3%
